Results on 59 compounds are retold here after the antibiotic and cytotoxicity screens of Wong et al. (2023).

The campaign covered roughly 39,000 compounds. About 1,500 (3.8%) were called active. The sample as a whole holds a higher share of actives than the screen did.

The experiment has as its system HSkMC (human skeletal muscle cells). The experiment is described as follows: cytotoxicity call (relative viability < 0.9). The conditions noted are these: 10 µM.
As to `Cc1ccc(S(=O)(=O)Nc2ccc3c(c2)C(=O)N([C@H](C)CO)C[C@H](C)[C@H](CN(C)Cc2ccc(Oc4ccccc4)cc2)O3)cc1`, the cytotoxicity call is “inactive”.

Consider `C[C@@H]1CN([C@H](C)CO)C(=O)Cc2cc(NC(=O)C3CC3)ccc2O[C@@H]1CN(C)C(=O)Nc1ccc2c(c1)OCO2`, for which the cytotoxicity call was “inactive”.

For the compound `CN(C)C/C=C/C(=O)Nc1ccc(C(=O)Nc2cccc(Nc3ncc(Cl)c(-c4c[nH]c5ccccc45)n3)c2)cc1`, the cytotoxicity call is “active”. As for `COC[C@@H]1CNN1C(=O)c1cc(C)oc1C`, the cytotoxicity call is “inactive”.

As to `Cc1noc(C)c1NC(=O)N(C)C[C@@H]1Oc2ccc(NC(=O)Nc3cccc4ccccc34)cc2C(=O)N([C@@H](C)CO)C[C@@H]1C`, the cytotoxicity call was “inactive”. As to `C[C@@H]1CCCCO[C@H](CN(C)Cc2ccc(Cl)c(Cl)c2)[C@@H](C)CN([C@@H](C)CO)C(=O)c2cc(NS(=O)(=O)c3ccccc3)ccc2O1`, the cytotoxicity call is “active”. With `COc1ccc(NC(=O)Nc2ccc3c(c2)CC(=O)N([C@@H](C)CO)C[C@H](C)[C@@H](CN(C)Cc2ccc(Oc4ccccc4)cc2)O3)cc1`, the cytotoxicity call is “inactive”. The value for `C[C@@H]1CN([C@H](C)CO)C(=O)c2c(c3ccccc3n2C)-c2ccccc2CO[C@H]1CN(C)Cc1cccc(C(F)(F)F)c1` was “inactive”; that for `COc1ccc(NC(=O)Nc2cccc3c2O[C@H](CN(C)Cc2ccc(C(F)(F)F)cc2)[C@@H](C)CN([C@@H](C)CO)C3=O)cc1` was “inactive”. Take `Cc1ccc(S(=O)(=O)Nc2ccc3c(c2)C(=O)N([C@@H](C)CO)C[C@@H](C)[C@@H](CN(C)C(=O)c2ccccc2)OCCCC[C@@H](C)O3)cc1`: the cytotoxicity call is “inactive”. As to `C[C@@H]1CN([C@@H](C)CO)C(=O)c2cc(NC(=O)Nc3ccc(F)cc3)ccc2O[C@H]1CN(C)Cc1ccc(C(F)(F)F)cc1`, the cytotoxicity call was “active”. Consider `C[C@@H]1CN([C@H](C)CO)C(=O)c2cc(NC(=O)Nc3cccc4ccccc34)ccc2O[C@@H]1CN(C)C(=O)Nc1ccc2c(c1)OCO2`, for which the cytotoxicity call was “inactive”. Take `Cc1ncc([N+](=O)[O-])n1C`: the cytotoxicity call is “inactive”. `O=C(C[C@@H]1CC[C@H]2[C@@H](COC[C@@H](O)CN2S(=O)(=O)c2ccc(Oc3ccccc3)cc2)O1)NCCN1CCCCC1`: the cytotoxicity call is “inactive”. Turning to `COc1ccc(NC(=O)Nc2ccc3c(c2)C(=O)N([C@H](C)CO)C[C@H](C)[C@@H](CN(C)Cc2ccc(C(F)(F)F)cc2)O3)cc1`, the cytotoxicity call is “inactive”.

`CC(C)CC#Cc1cnc2c(c1)C(=O)N([C@H](C)CO)C[C@H](C)[C@@H](CN(C)C(=O)CN1CCOCC1)O2`: the cytotoxicity call was “inactive”. The same measure for `Cc1cc(CO)c(O)c(CO)c1`: “inactive”; for `C[C@@H]1CN([C@H](C)CO)C(=O)Cc2cc(NS(=O)(=O)c3ccc(Cl)cc3)ccc2O[C@H]1CN(C)Cc1ccc(Cl)c(Cl)c1`: “active”. With `C[C@H](CO)N1C[C@H](C)[C@@H](CN(C)S(=O)(=O)c2cn(C)cn2)Oc2ccc(NS(=O)(=O)c3ccc(Cl)cc3)cc2CC1=O`, the cytotoxicity call is “inactive”. Take `CC(=O)N[C@@H](Cc1ccccc1)C(=O)O`: the cytotoxicity call was “inactive”.

In the case of `O=C(C[C@H]1CC[C@H]2[C@@H](COC[C@H](O)CN2S(=O)(=O)c2ccccc2)O1)NCCN1CCCCC1`, the cytotoxicity call was “inactive”.

As to `C[C@H](CO)N1C[C@H](C)[C@H](CN(C)Cc2ccc(-c3ccccc3)cc2)Oc2ccc(NC(=O)Nc3ccccc3)cc2CC1=O`, the cytotoxicity call was “inactive”. On to `Cc1noc(C)c1NC(=O)Nc1cccc2c1O[C@H](CN(C)Cc1ccc(Oc3ccccc3)cc1)[C@@H](C)CN([C@H](C)CO)C2=O`, for which the cytotoxicity call is “inactive”.

On to `CC(C)[C@H]1CC[C@@H](C)C[C@@H]1NC(=O)c1cccc2ccccc12`, for which the cytotoxicity call was “inactive”. For the compound `COc1ccc([Si](C)(C)[C@H]2[C@H](CCn3cc(CCO)nn3)O[C@@]3(C(=O)N(Cc4cccc(N5C(=O)c6cccc7cccc5c67)c4)c4ccccc43)[C@@H]2C)cc1`, the cytotoxicity call is “inactive”. The value for `O=C(C[C@@H]1C[C@@H]2c3cc(NS(=O)(=O)c4ccc(F)cc4)ccc3O[C@@H]2[C@H](CO)O1)NCCN1CCCCC1` was “inactive”; that for `Cn1c(-c2ccccc2)c[nH]c1=S` was “inactive”; that for `OC[C@H]1O[C@@H](n2cnc3c(NCc4ccco4)ncnc32)[C@H](O)[C@@H]1O` was “inactive”. The value for `C[C@H]1CN([C@@H](C)CO)C(=O)Cc2cc(NC(=O)C3CCCCC3)ccc2O[C@H]1CN(C)Cc1ccc(Cl)c(Cl)c1` was “inactive”; that for `COc1ccc2[nH]c3c(-c4cccc5ccccc45)nccc3c2c1` was “active”. On to `C[C@H](CO)N1C[C@H](C)[C@H](CN(C)C(=O)Nc2ccc3c(c2)OCO3)OCCCC[C@H](C)Oc2ccc(NC(=O)CCCCCC(=O)Nc3ccccc3N)cc2C1=O`, for which the cytotoxicity call is “inactive”.

As to `C[C@@H]1CN([C@@H](C)CO)C(=O)Cc2cc(NC(=O)Nc3ccc(C(F)(F)F)cc3)ccc2O[C@H]1CN(C)Cc1ccc(Cl)c(Cl)c1`, the cytotoxicity call is “active”. As for `COc1ccc(CN(C)C[C@@H]2Oc3ccc(NC(=O)Nc4ccc(C(F)(F)F)cc4)cc3C(=O)N([C@H](C)CO)C[C@@H]2C)cc1`, the cytotoxicity call was “active”. With `C[C@H]1CN([C@@H](C)CO)C(=O)c2cccc(NS(=O)(=O)c3cccs3)c2O[C@H]1CN(C)S(=O)(=O)c1ccc(F)cc1`, the cytotoxicity call is “inactive”. The same measure for `C[C@@H]1CN([C@H](C)CO)C(=O)c2cc(NS(=O)(=O)c3ccc(F)cc3)ccc2O[C@H]1CN(C)Cc1ccc(Oc2ccccc2)cc1`: “inactive”; for `C[C@@H]1CN([C@H](C)CO)C(=O)Cc2cc(NS(=O)(=O)c3cn(C)cn3)ccc2O[C@@H]1CN(C)Cc1ccc(C(=O)O)cc1`: “inactive”. As to `COCC#Cc1cnc2c(c1)C(=O)N([C@H](C)CO)C[C@H](C)[C@@H](CN(C)C(=O)Nc1ccccc1OC)O2`, the cytotoxicity call is “inactive”. With `O=C(N[C@H]1CC=CC[C@H](CC(=O)N(CCO)Cc2ccccc2)C(=O)N[C@H](Cc2ccccc2)COC1=O)OCC1c2ccccc2-c2ccccc21`, the cytotoxicity call is “inactive”. Regarding `C[C@@H]1CN([C@@H](C)CO)C(=O)Cc2cc(NC(=O)Nc3ccc(C(F)(F)F)cc3)ccc2O[C@H]1CN(C)Cc1ccc2c(c1)OCO2`, the cytotoxicity call is “inactive”. As for `CCCNC(=O)N(C)C[C@@H]1Oc2cc(C#Cc3cccc(F)c3)ccc2S(=O)(=O)N([C@H](C)CO)C[C@@H]1C`, the cytotoxicity call is “inactive”.

Consider `O=C1CN(S(=O)(=O)Cc2ccccc2)C[C@@H]2[C@@H](c3ccc(C#Cc4cccc(F)c4)cc3)[C@@H](CO)N12`, for which the cytotoxicity call is “active”.

`C[C@H]1CN([C@@H](C)CO)C(=O)c2cc(NC(=O)Nc3ccc4c(c3)OCO4)ccc2O[C@H]1CN(C)Cc1ccc(Cl)c(Cl)c1`: the cytotoxicity call is “inactive”. In the case of `NCc1cn(Cc2ccc(Cl)c(Cl)c2)cn1`, the cytotoxicity call is “inactive”.

As for `CCCC(=O)Nc1ccc2c(c1)C(=O)N(C)C[C@H](OC)[C@@H](C)CN(S(=O)(=O)c1cn(C)cn1)[C@@H](C)CO2`, the cytotoxicity call was “inactive”. As to `C[C@H](CO)N1C[C@H](C)[C@@H](CN(C)S(=O)(=O)c2cccs2)OCCCC[C@H](C)Oc2ccc(NC(=O)Nc3ccc(C(F)(F)F)cc3)cc2C1=O`, the cytotoxicity call was “inactive”.

Turning to `C[C@H](CO)N1C[C@H](C)[C@H](CN(C)Cc2ccc(-c3ccccc3)cc2)Oc2ccc(NC(=O)C3CCCCC3)cc2CC1=O`, the cytotoxicity call is “inactive”. In the case of `C[C@H]1CN([C@@H](C)CO)S(=O)(=O)c2ccc(C3=CCCC3)cc2O[C@@H]1CN(C)C(=O)c1cnccn1`, the cytotoxicity call is “inactive”. In the case of `C[C@@H]1CN([C@H](C)CO)C(=O)c2cc(NC(=O)Nc3ccc(C(F)(F)F)cc3)ccc2O[C@H]1CN(C)Cc1ccc(C(F)(F)F)cc1`, the cytotoxicity call is “active”. In the case of `COc1ccc(S(=O)(=O)N(C)C[C@@H]2Oc3ccc(NS(C)(=O)=O)cc3CC(=O)N([C@H](C)CO)C[C@H]2C)cc1`, the cytotoxicity call is “inactive”. With `CCNC(=O)C[C@H]1CC[C@H](NC(=O)C2CCOCC2)[C@@H](CO)O1`, the cytotoxicity call was “inactive”.

With `C[C@H]1CN([C@@H](C)CO)C(=O)c2cccc(NC(=O)Nc3cccc4ccccc34)c2O[C@H]1CN(C)C(=O)Nc1ccc(C(F)(F)F)cc1`, the cytotoxicity call was “active”. The value for `COc1cccc(C#Cc2ccc3c(c2)O[C@@H](CN(C)S(=O)(=O)c2ccccc2F)[C@H](C)CN([C@@H](C)CO)S3(=O)=O)c1` was “inactive”. The same measure for `CC(=O)CNC(=O)Cc1ccccc1`: “inactive”. With `Oc1ccc([C@@H]2C=CCC2)cc1`, the cytotoxicity call was “inactive”. The same measure for `Cc1cccnc1[C@@H](NC(=O)C1CCN(CCOc2ccc(Cl)cc2Cl)CC1)c1ccc(F)cc1`: “inactive”; for `C[C@H]1CN([C@@H](C)CO)C(=O)Cc2cc(NC(=O)c3ccncc3)ccc2O[C@@H]1CN(C)S(=O)(=O)c1ccc(Cl)cc1`: “inactive”; for `Cc1ccc(S(=O)(=O)Nc2ccc3c(c2)C(=O)N([C@H](C)CO)C[C@H](C)[C@@H](CN(C)Cc2ccc(Cl)c(Cl)c2)OCCCC[C@H](C)O3)cc1`: “inactive”. Regarding `C[C@H]1CCCCO[C@H](CN(C)C(=O)Nc2ccc(F)cc2)[C@@H](C)CN([C@@H](C)CO)C(=O)c2cc(NC(=O)Nc3ccc(F)cc3)ccc2O1`, the cytotoxicity call is “inactive”. Turning to `COc1ccccc1CN(C)C[C@H]1OCc2ccccc2-c2c(n(C)c3ccccc23)C(=O)N([C@@H](C)CO)C[C@H]1C`, the cytotoxicity call is “inactive”.
